# Structures can show the parent of a compound that is named as a salt. ± gives the standard deviation.
# Legend:
# [1] = tested on: Jurkat; experiment: mean cell size (FSC-A) relative to DMSO control (fraction of control); higher = larger cells; settings: 48 h
# Outline: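 Jurkat cells seeded at 600 cells/µl were incubated 1 h, then exposed for 48h to the Enzo Screen-Well FDA Approved Drug Library v2.0 at 25µM in 0.9% (v/v) final DMSO. Drugs that cut counts below 20% of controls were diluted 10-fold and retested, down to 25nM. Cell count and mean cell size (forward scatter area) were read on an Accuri C6 flow cytometer, relative to solvent-only controls. Plates held 6-12 controls; values are means of 3 biological replicates.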
# [2] = tested on: Jurkat; experiment: cell count relative to DMSO control (fraction of control); higher = more cells (less growth inhibition); settings: 48 h
Structure (SMILES),mean cell size [1],cell count [2]
CCCNC(C)C(=O)Nc1ccccc1C (centres undefined) [Prilocaine·HCl] (concentration: 25 µM),1 ± 0.022,0.693 ± 0.13
Clc1ccc2c(c1)C(N1CCNCC1)=Nc1ccccc1O2 [Amoxapine] (concentration: 25 µM),1.03 ± 0.013,0.538 ± 0.073
CC(C)(C)NC[C@H](O)COc1nsnc1N1CCOCC1 [(S)-Timolol Maleate] (concentration: 25 µM),0.963 ± 0.034,0.967 ± 0.15
Cc1cccc(C)c1OCC(C)N (centres undefined) [Mexiletine·HCl] (concentration: 25 µM),0.983 ± 0.012,0.719 ± 0.014
CCCCC(=O)N(Cc1ccc(-c2ccccc2-c2nnn[nH]2)cc1)[C@H](C(=O)O)C(C)C [Valsartan] (concentration: 25 µM),0.9682 ± 0.0072,0.976 ± 0.11
CO/N=C(\C(=O)N[C@@H]1C(=O)N2C(C(=O)[O-])=C(C[N+]3(C)CCCC3)CS[C@H]12)c1csc(N)n1 [Cefepime·HCl Hydrate] (concentration: 25 µM),1.02 ± 0.046,0.826 ± 0.045
Cc1c(OCC(F)(F)F)ccnc1C[S+]([O-])c1nc2ccccc2[nH]1 (centres undefined) [Lansoprazole] (concentration: 25 µM),0.927 ± 0.027,0.617 ± 0.01
CNCCC=C1c2ccccc2CCc2ccccc21 [Nortriptyline·HCl] (concentration: 25 µM),1.06 ± 0.025,0.498 ± 0.056
O=C(CCCCCCC(=O)Nc1ccccc1)NO [Vorinostat] (concentration: 250 nM),0.947 ± 0.035,0.71 ± 0.048
COC(=O)C1=C(C)NC(C)=C(C(=O)OC(C)C)C1c1cccc2nonc12 (centres undefined) [Isradipine] (concentration: 25 µM),0.924 ± 0.03,1.13 ± 0.13
Nc1nc(=O)n([C@@H]2CS[C@H](CO)O2)cc1F [Emtricitabine] (concentration: 25 µM),1.03 ± 0.019,0.581 ± 0.14
COc1ccnc(C[S+]([O-])c2nc3cc(OC(F)F)ccc3[nH]2)c1OC (centres undefined) [Pantoprazole] (concentration: 25 µM),0.9065 ± 0.0044,0.85 ± 0.034
O=C(O)c1cc(=O)c2c(OCC(O)COc3cccc4oc(C(=O)O)cc(=O)c34)cccc2o1 [Cromolyn·Na (Disodium Cromoglycate)] (concentration: 25 µM),0.9231 ± 0.0045,1.05 ± 0.096
CCC(=O)OC(OP(=O)(CCCCc1ccccc1)CC(=O)N1C[C@H](C2CCCCC2)C[C@H]1C(=O)O)C(C)C (some centres undefined) [Fosinopril·Na] (concentration: 25 µM),0.974 ± 0.054,0.562 ± 0.12
CC(=O)NCCCS(=O)(=O)O [Acamprosate] (concentration: 25 µM),1.05 ± 0.062,0.933 ± 0.097
COc1cc2nc(N3CCN(C(=O)C4COc5ccccc5O4)CC3)nc(N)c2cc1OC (centres undefined) [Doxazosin Mesylate] (concentration: 2.5 µM),1.01 ± 0.011,0.79 ± 0.13
CCOC(=O)c1ncn2c1CN(C)C(=O)c1cc(F)ccc1-2 [Flumazenil] (concentration: 25 µM),0.95 ± 0.014,0.87 ± 0.025
N[C@@H](Cc1cc(I)c(Oc2cc(I)c(O)c(I)c2)c(I)c1)C(=O)O [Levothyroxine·Na] (concentration: 25 µM),1.02 ± 0.059,0.808 ± 0.087
CC(=O)OCC(=O)[C@@]12OC3(CCCC3)O[C@@H]1C[C@H]1[C@@H]3CCC4=CC(=O)C=C[C@]4(C)[C@@]3(F)[C@@H](O)C[C@@]12C [Amcinonide] (concentration: 25 µM),0.994 ± 0.064,0.823 ± 0.039
OCCN1CCN(CCCN2c3ccccc3Sc3ccc(Cl)cc32)CC1 [Perphenazine] (concentration: 2.5 µM),1 ± 0.029,0.556 ± 0.11
CC(C)n1c(/C=C/[C@H](O)C[C@H](O)CC(=O)O)c(-c2ccc(F)cc2)c2ccccc21 [Fluvastatin·Na] (concentration: 25 µM),0.972 ± 0.059,0.492 ± 0.12
C[C@@H]1[C@H](O)[C@@H](C)/C=C/C=C/C=C/C=C/C=C/C=C/C=C/[C@H](O[C@@H]2O[C@H](C)[C@@H](O)[C@H](N)[C@@H]2O)C[C@@H]2O[C@](O)(C[C@@H](O)C[C@@H](O)[C@H](O)CC[C@@H](O)C[C@@H](O)CC(=O)O[C@H]1C)C[C@H](O)[C@H]2C(=O)O [Amphotericin B] (concentration: 25 µM),1.016 ± 0.0092,0.27 ± 0.024
CCOC(=O)[C@H](CCc1ccccc1)N[C@@H](C)C(=O)N1[C@H](C(=O)O)C[C@H]2CCCC[C@@H]21 [Trandolapril] (concentration: 25 µM),0.973 ± 0.044,0.924 ± 0.12
CC(C)(C)NCC(O)COc1cccc2c1CC(O)C(O)C2 (centres undefined) [Nadolol] (concentration: 25 µM),0.928 ± 0.041,0.487 ± 0.059
Cn1c(=O)c2nc[nH]c2n(C)c1=O [Theophylline] (concentration: 25 µM),0.947 ± 0.041,1.05 ± 0.031
COc1c(C)c2c(c(O)c1C/C=C(\C)CCC(=O)OCCN1CCOCC1)C(=O)OC2 [Mycophenolate Mofetil] (concentration: 25 µM),0.892 ± 0.0081,0.203 ± 0.039

Structure (SMILES),mean cell size [1],cell count [2]
Cn1c(=O)c2c(ncn2C)n(C)c1=O [Caffeine] (concentration: 25 µM),0.986 ± 0.046,1 ± 0.093
O=C(O)C1(C(=O)O)CCC1.[NH2-].[NH2-].[Pt+2] [Carboplatin] (concentration: 25 µM),1.08 ± 0.016,0.51 ± 0.029
C[C@H](CCC(=O)O)[C@H]1CC[C@H]2[C@@H]3[C@H](O)C[C@@H]4C[C@H](O)CC[C@]4(C)[C@H]3CC[C@]12C [Chenodiol (Chenodeoxycholic Acid)] (concentration: 25 µM),0.946 ± 0.037,0.838 ± 0.13
CCN1CC(CCN2CCOCC2)C(c2ccccc2)(c2ccccc2)C1=O (centres undefined) [Doxapram·HCl] (concentration: 25 µM),0.928 ± 0.013,1.01 ± 0.015
CC[C@@]1(O)C(=O)OCc2c1cc1n(c2=O)Cc2cc3c(CN(C)C)c(O)ccc3nc2-1 [Topotecan·HCl] (concentration: 25 nM),1.31 ± 0.064,0.199 ± 0.016
Cc1ccc(/C(=C\CN2CCCC2)c2cccc(/C=C/C(=O)O)n2)cc1 [Acrivastine] (concentration: 5 µM),1.06 ± 0.052,0.976 ± 0.12
CO[C@@]12[C@H](COC(N)=O)C3=C(C(=O)C(C)=C(N)C3=O)N1C[C@@H]1N[C@@H]12 [Mitomycin C] (concentration: 2.5 µM),1.22 ± 0.059,0.257 ± 0.048
CC(C)c1nc(N(C)S(C)(=O)=O)nc(-c2ccc(F)cc2)c1/C=C/[C@@H](O)C[C@@H](O)CC(=O)O [Rosuvastatin Calcium] (concentration: 25 µM),1.19 ± 0.041,0.689 ± 0.065
CCCCN1CCCCC1C(=O)Nc1c(C)cccc1C (centres undefined) [Bupivacaine·HCl] (concentration: 25 µM),0.982 ± 0.02,0.656 ± 0.097
OC[C@H]1O[C@@H](O[C@@H]2[C@@H](CO)OC(O)(CO)[C@H]2O)[C@H](O)[C@@H](O)[C@H]1O (mixture of isomers) [Lactulose] (concentration: 25 µM),0.938 ± 0.046,0.56 ± 0.15
CC1=C(CC(=O)O)c2cc(F)ccc2/C1=C\c1ccc([S+](C)[O-])cc1 (centres undefined) [Sulindac] (concentration: 25 µM),0.988 ± 0.019,0.782 ± 0.083
N=C(N)c1ccc(OCCCCCOc2ccc(C(=N)N)cc2)cc1 [Pentamidine Isethionate] (concentration: 25 µM),0.878 ± 0.021,0.601 ± 0.055
CCn1cc(C(=O)O)c(=O)c2cc(F)c(N3CCNCC3)cc21 [Norfloxacin] (concentration: 25 µM),0.9213 ± 0.0047,0.982 ± 0.014
O=C1CCC(N2C(=O)c3ccccc3C2=O)C(=O)N1 (centres undefined) [Thalidomide] (concentration: 25 µM),0.922 ± 0.015,1.01 ± 0.12
COc1ccccc1Oc1c(NS(=O)(=O)c2ccc(C(C)(C)C)cc2)nc(-c2ncccn2)nc1OCCO [Bosentan] (concentration: 25 µM),0.975 ± 0.018,0.675 ± 0.068
Oc1ncnc2[nH]ncc12 [Allopurinol] (concentration: 25 µM),0.965 ± 0.013,0.701 ± 0.13
COC(=O)CCc1ccc(OCC(O)CNC(C)C)cc1 (centres undefined) [Esmolol] (concentration: 25 µM),0.9278 ± 0.0077,1.08 ± 0.12
CC(C)[C@H]1CC[C@H](C(=O)N[C@H](Cc2ccccc2)C(=O)O)CC1 [Nateglinide] (concentration: 25 µM),0.966 ± 0.063,0.883 ± 0.14
CC(=O)NS(=O)(=O)c1ccc(N)cc1 [Sulfacetamide·Na] (concentration: 25 µM),0.951 ± 0.038,0.78 ± 0.07
CN[C@@H]1[C@H](O)[C@H](NC)[C@H]2O[C@@]3(O)C(=O)C[C@@H](C)O[C@H]3O[C@@H]2[C@H]1O [Spectinomycin·HCl Pentahydrate] (concentration: 25 µM),1.05 ± 0.014,0.941 ± 0.16
Cc1cnc(C(=O)NCCc2ccc(S(=O)(=O)NC(=O)NC3CCCCC3)cc2)cn1 [Glipizide] (concentration: 25 µM),1.09 ± 0.049,0.612 ± 0.11
NC(=O)c1cn(Cc2c(F)cccc2F)nn1 [Rufinamide] (concentration: 25 µM),0.968 ± 0.042,0.803 ± 0.055
OC(Cn1cncn1)(Cn1cncn1)c1ccc(F)cc1F [Fluconazole] (concentration: 25 µM),0.969 ± 0.054,0.325 ± 0.14
CS(=O)(=O)OCCCCOS(C)(=O)=O [Busulfan] (concentration: 25 µM),1.03 ± 0.016,0.343 ± 0.046
CC(C)NCC(O)c1ccc(NS(C)(=O)=O)cc1 (centres undefined) [Sotalol·HCl] (concentration: 25 µM),0.893 ± 0.059,0.268 ± 0.17
CC[C@H]1OC(=O)[C@H](C)C(=O)[C@H](C)[C@@H](O[C@@H]2O[C@H](C)C[C@H](N(C)C)[C@H]2O)[C@](C)(OC)C[C@@H](C)C(=O)[C@H](C)[C@H]2N(CCCCn3cnc(-c4cccnc4)c3)C(=O)O[C@]12C [Telithromycin] (concentration: 25 µM),0.921 ± 0.049,0.949 ± 0.057

# — the supplement of paper PMC4709259
